Results published in PubChem BioAssay (Tox21).
“And” between values parts separate entries of the source, which are not always exact repeats. Equal values may be shown once. Inconclusive results are not listed. Entries that show only a call come without a potency. Some structures have more than one record in an assay (separate samples or runs), and their calls can disagree. The source made the active and inactive calls. Calls follow the shape of the dose curve; as a rule, active = well fitted curve in the direction sought with a large enough effect in the repeat runs; inconclusive = weak or mixed curves; inactive = no such curve, though single readings can be large; an effect the other way counts as inactive or inconclusive.

experiment: A CellTox Green Cytotoxicity Assay to monitor cytotoxicity in HepG2 cells - 40 hour (AID 1224879); conditions: CellTox Green fluorescence; series mostly up to 76.8 µM; cytotoxicity increase: at the top concentration; also: nearly all actives have a fitted effect of over 40% in size; also: potency is read from the fitted curve at half-maximal effect
How it was run: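 Real-time, homogeneous cytotoxicity readout: dead-cell DNA staining by CellTox Green in HepG2 monolayers, fluorescence measured at timed intervals up to 40 h of continuous compound exposure.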

SMILES	Potency	cytotoxicity increase
COC(=O)CCCCC(=O)OC	inactive	–
O=C(NCC1CCCCN1)c1cc(OCC(F)(F)F)ccc1OCC(F)(F)F (stereo unspecified)	inactive	–
CCCCCNCCCCC	inactive	–
OB(O)O	inactive	–
C=C(C)CC(C)(C)C	inactive	–
O=[N+]([O-])c1cc(C(F)(F)F)ccc1Cl	inactive	–
CCCCCCC(=O)O	inactive	–
CC(=O)OC/C=C(\C)CCC=C(C)C	inactive	–
OC[C@H]1O[C@@H](Oc2ccc(O)cc2)[C@H](O)[C@@H](O)[C@@H]1O	inactive	–
CC1(C)C(=O)N(Cl)C(=O)N1Cl	inactive	–
CC(=O)c1nccs1	inactive	–
COc1ccc2cc3[n+](cc2c1OC)CCc1cc2c(cc1-3)OCO2	inactive	–
CC(O)CNCC(C)O (stereo unspecified)	inactive	–
Cc1ccccc1Cl	inactive	–
CO[Si](CCCNCCN)(OC)OC	inactive and 49 µM (active)	–
Oc1ccc(Cc2ccccc2O)cc1	inactive	–
CCCN(CCC)C(=O)SCC	inactive	–
CS(=O)(=O)c1ccc(Cl)cc1	–	0.105% (inactive)
CC[N+](CC)(CC(=O)Nc1c(C)cccc1C)Cc1ccccc1	inactive	–

SMILES	Potency	cytotoxicity increase
COc1ccc([C@@H]2CC(=O)c3c(O)cc(O[C@@H]4O[C@H](CO[C@@H]5O[C@@H](C)[C@H](O)[C@@H](O)[C@H]5O)[C@@H](O)[C@H](O)[C@H]4O)cc3O2)cc1OC	inactive	–
C1CCCNCC1	inactive	–
NC(=O)NC(N)=O	inactive	–
O=[N+]([O-])c1ccccc1C(F)(F)F	inactive	–
CC(=O)OC(C)(C)C1CC=C(C)CC1 (stereo unspecified)	inactive	–
CCCCCCCC(=O)O	inactive	–
CC(COCC(C)OC(=O)c1ccccc1)OC(=O)c1ccccc1 (stereo unspecified)	inactive	–
Cc1ccncc1	inactive	–
COc1c(Cl)ccc(Cl)c1C(=O)O	inactive	–
CN=C(NC#N)NCCSCc1nc[nH]c1C	–	4.92% (inactive)
OCC(O)CS (stereo unspecified)	inactive	–
CCOC(=O)CC(=O)OCC	inactive	–
COC(=O)/C=C\C(=O)OC	–	-11% [at 35.3 µM] (inactive)
CC1=CC(=O)CC(C)(C)C1	25.3 µM (active) and inactive	–
CC(=O)CC(=O)N(C)C	inactive	–
O=c1n(CCCN2CCN(c3cccc(Cl)c3)CC2)nc2ccccn12	inactive	–
N#CCC(=O)O	inactive	–
NC(=O)c1ncn([C@@H]2O[C@H](CO)[C@@H](O)[C@H]2O)n1	inactive	–
c1cnc2c(c1)ccc1cccnc12	44.1 µM (active) and inactive	–

experiment: qHTS RealTime-Glo MT Cell Viability Assay in HEK293 cells - 0 hour (AID 1224880); conditions: RealTime-Glo luminescence; series mostly up to 76.8 µM; activity change, negative = cytotoxicity: at the top concentration; also: top concentration of the series differs between compounds; nearly all actives have a fitted effect of over 45% in size
How it was run: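 Nonlytic bioluminescent viability monitoring. HEK293 at 600 cells/well with reagent; 5 h settle; compound transfer by pintool; plates held at 37 C and read at set time points.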

SMILES	Potency
COC(=O)CCCCC(=O)OC	inactive
O=C(NCC1CCCCN1)c1cc(OCC(F)(F)F)ccc1OCC(F)(F)F (stereo unspecified)	inactive
CCCCCNCCCCC	inactive
OB(O)O	inactive
C=C(C)CC(C)(C)C	inactive
O=[N+]([O-])c1cc(C(F)(F)F)ccc1Cl	inactive
CCCCCCC(=O)O	inactive
CC(=O)OC/C=C(\C)CCC=C(C)C	inactive
OC[C@H]1O[C@@H](Oc2ccc(O)cc2)[C@H](O)[C@@H](O)[C@@H]1O	inactive
CC1(C)C(=O)N(Cl)C(=O)N1Cl	inactive
CC(=O)c1nccs1	inactive
COc1ccc2cc3[n+](cc2c1OC)CCc1cc2c(cc1-3)OCO2	inactive
CC(O)CNCC(C)O (stereo unspecified)	inactive
Cc1ccccc1Cl	inactive
CO[Si](CCCNCCN)(OC)OC	inactive
Oc1ccc(Cc2ccccc2O)cc1	inactive
CCCN(CCC)C(=O)SCC	inactive
CS(=O)(=O)c1ccc(Cl)cc1	inactive
CC[N+](CC)(CC(=O)Nc1c(C)cccc1C)Cc1ccccc1	inactive

SMILES	Potency
COc1ccc([C@@H]2CC(=O)c3c(O)cc(O[C@@H]4O[C@H](CO[C@@H]5O[C@@H](C)[C@H](O)[C@@H](O)[C@H]5O)[C@@H](O)[C@H](O)[C@H]4O)cc3O2)cc1OC	inactive
C1CCCNCC1	inactive
NC(=O)NC(N)=O	inactive
O=[N+]([O-])c1ccccc1C(F)(F)F	inactive
CC(=O)OC(C)(C)C1CC=C(C)CC1 (stereo unspecified)	inactive
CCCCCCCC(=O)O	inactive
CC(COCC(C)OC(=O)c1ccccc1)OC(=O)c1ccccc1 (stereo unspecified)	inactive
Cc1ccncc1	inactive
COc1c(Cl)ccc(Cl)c1C(=O)O	inactive
CN=C(NC#N)NCCSCc1nc[nH]c1C	inactive
OCC(O)CS (stereo unspecified)	inactive
CCOC(=O)CC(=O)OCC	inactive
COC(=O)/C=C\C(=O)OC	inactive
CC1=CC(=O)CC(C)(C)C1	inactive
CC(=O)CC(=O)N(C)C	inactive
O=c1n(CCCN2CCN(c3cccc(Cl)c3)CC2)nc2ccccn12	inactive
N#CCC(=O)O	inactive
NC(=O)c1ncn([C@@H]2O[C@H](CO)[C@@H](O)[C@H]2O)n1	inactive
c1cnc2c(c1)ccc1cccnc12	inactive
